Shown are actives, neighbours in structure and some others; about 2.8% of the full set was active somewhere.
Platelet DG rel: inhibitors of platelet dense granule secretion, primary screen, cell-based, MLPCN, human platelets | human platelet-rich plasma, SFLLRN dense granule ATP release, luminescence | inhibition, %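 (compounds screened at 7.5 µM in platelet-rich plasma)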 | 300,000 compounds, 0.22% hits;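 active means mean replicate score, as percent of positive control, at or above 50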
PolyA inhibitor: polyadenylation inhibitors in yeast reporter cells, primary screen, luminescence, S. cerevisiae | activity score, % at 12 µM | 300,000 compounds, 0.02% hits | S. cerevisiae SKY197-pL101 polyadenylation reporter, beta-gal luminescence; efflux-impaired pdr1/pdr3 knockout yeast; score 100 = 6 SD above DMSO;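 active means lowest replicate activity score at least 50, where 100 means six control SD above control mean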;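 further: yeast exposed to compound for 9 h at 30 °C; higher score means more reporter readthrough which indicates perturbed polyadenylation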
HIF act: HIF pathway transcriptional activators, primary screen, cell-based, U2OS HRE-luciferase, luminescence | U2OS HRE-luciferase reporter; normalized: DMSO 0%, desferrioxamine 100% | activation, % at 7.5 µM (by protocol) | 300,000 compounds, 0.32% hits;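 active means mean activation of at least 10% of the iron chelator positive control signal, with at least half of replicates also reaching 10%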
pCIP destab: p/CIP-EGFP fusion destabilizers, primary screen, fluorescence, F442A cells; Q05BA5; 16 h; decrease of EGFP signal, % at 10 µM; 290,000 compounds, 0.01% hits; AID 1984, 2009;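 active means EGFP signal decrease of at least 30% at 10 µM or well 3 SD below plate mean, unless failing retest; inactive means the rest, including hits failing retest or dose response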
AHR activator: AHR activators, primary screen, cell-based, luminescence, luciferase reporter, human; activation, % at 5 µM; 320,000 compounds, 2.5% hits; AHR-responsive luciferase reporter cells; Aryl hydrocarbon receptor (Homo sapiens), P35869; in the data active means activation above about 47%
Target sequence (P35869 whole entry, looked up): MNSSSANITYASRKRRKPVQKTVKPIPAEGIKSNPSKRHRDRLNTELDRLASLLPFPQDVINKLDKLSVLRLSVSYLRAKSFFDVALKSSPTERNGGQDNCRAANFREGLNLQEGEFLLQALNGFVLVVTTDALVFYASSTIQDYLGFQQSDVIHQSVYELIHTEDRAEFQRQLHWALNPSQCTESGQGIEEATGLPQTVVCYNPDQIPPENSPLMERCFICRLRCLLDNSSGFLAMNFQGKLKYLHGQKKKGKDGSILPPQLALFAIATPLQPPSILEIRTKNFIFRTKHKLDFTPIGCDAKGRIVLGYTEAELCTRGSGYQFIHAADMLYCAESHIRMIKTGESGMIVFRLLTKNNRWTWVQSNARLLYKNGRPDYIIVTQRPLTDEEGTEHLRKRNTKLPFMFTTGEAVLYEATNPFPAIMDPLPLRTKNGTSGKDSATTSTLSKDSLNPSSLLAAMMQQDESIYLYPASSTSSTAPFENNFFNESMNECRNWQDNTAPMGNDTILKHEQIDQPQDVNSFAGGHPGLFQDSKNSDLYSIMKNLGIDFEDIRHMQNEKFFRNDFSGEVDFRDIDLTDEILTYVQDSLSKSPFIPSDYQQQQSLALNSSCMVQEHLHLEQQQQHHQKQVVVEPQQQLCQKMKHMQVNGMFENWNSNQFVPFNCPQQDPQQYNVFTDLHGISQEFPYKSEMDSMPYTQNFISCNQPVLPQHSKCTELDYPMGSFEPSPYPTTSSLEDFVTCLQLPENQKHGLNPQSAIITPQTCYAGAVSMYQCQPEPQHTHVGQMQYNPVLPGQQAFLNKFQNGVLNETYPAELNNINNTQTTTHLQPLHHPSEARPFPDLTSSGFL
AHR act cf: AHR activators, confirmation, cell-based, luminescence, luciferase reporter, human; human cells, AHR-responsive luciferase reporter; shares compounds with AHR activator; AID 2845, 2010; 2,300 compounds, 87% hits; activation, % at 9 µM; in the data active means activation above about 49%;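 further: HepG2 hepatoma cells carrying a DRE-driven firefly luciferase reporter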
PXR act counter: human PXR activators, counter-screen for AHR activator project, cell-based, luciferase luminescence; 2,300 compounds, 88% hits; shares compounds with AHR activator; activation, % at 11.6 µM; cell-based PXR reporter; in the data active means activation above about 11%;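 further: human hepatoma DPX-2 cells expressing full-length human PXR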
Large screens that a line does not name were inactive (follow-up assays come after a bar, where shown).

CCOC(=O)C1CCCN(c2ccc([N+](=O)[O-])c3nonc23)C1 (stereo not drawn)	none (no result: AHR activator)
Cc1nn(Cc2ccccc2)c(Cl)c1C(=O)OCC(=O)N1CCCC1	none
O=[N+]([O-])c1cc(S(=O)(=O)c2ccc(O)c([N+](=O)[O-])c2)ccc1O	HIF act 35.7
C=C1[C@H]2C[C@H]3[C@H]4N5C[C@]6(C)CCC[C@]47[C@H]([C@H]2O)[C@]3(C[C@]5(O)[C@H]67)[C@@H]1O	none (no result: pCIP destab)
CC(=NCc1ccc2c(c1)OCO2)c1c(O)n(C)c(=O)n(C)c1=O	AHR activator 58.4
O=C1NC(=S)N(Cc2ccco2)C(=O)/C1=C\c1cccs1	none (no result: Platelet DG rel, PolyA inhibitor, HIF act, AHR activator)
CN1CCN(c2ccc([N+](=O)[O-])c(NCC3CCCO3)c2)CC1 (stereo not drawn)	none
Fc1cccc(F)c1-c1nc(-c2ccc(Cl)cc2)no1	AHR activator 72.6
CCC(=NCCCn1ccnc1)c1c(O)n(Cc2ccccc2)c(=O)[nH]c1=O	AHR activator 47.5
C(=N\NC1=NCCCCC1)/c1c[nH]c2ccccc12	none
CC(C)Cc1nnc(NC(=O)CCC(=O)N2CCC3(CC2)OCCO3)s1	HIF act 21.2
Nc1c(C(=O)NCc2ccco2)c2nc3ccccc3nc2n1Cc1ccccc1	none
CCCCc1nc2ccccc2c(=O)n1-c1ccccc1O	AHR activator 73.0
COC(=O)C1=C(c2ccc(OC)c(OC)c2)C[C@@H]2CC[C@H]1N2C(=O)NCC1CC1	none (no result: Platelet DG rel, PolyA inhibitor, HIF act, pCIP destab)
O=P(Nc1c(Cl)cccc1Cl)(c1ccccc1)c1nc2c(s1)CCCC2 (stereo not drawn)	none
COc1ccc(OC)c(NC2=NCCS2)c1	none
CCC(=NCCc1ccccc1)c1c(O)[nH]c(=O)[nH]c1=O	Platelet DG rel 73.2
Cc1cc(/C=C2\C(=O)NC(=O)N(c3ccc(Br)cc3)C2=O)c(C)n1C	AHR activator 64.2
C[CH2][Hg][S]c1ccccc1C(=O)O	none (no result: Platelet DG rel, PolyA inhibitor, HIF act, pCIP destab)
CCS(=O)(=O)NCc1nnc2n1-c1ccc(Br)cc1C(c1ccccc1Cl)=NC2	none (no result: pCIP destab)
CCOC(=O)c1c(N)n(Cc2ccco2)c2nc3ccccc3nc12	AHR activator 75.3 (no result: Platelet DG rel, PolyA inhibitor, HIF act)
COc1ccc(OC)c(NC2=NCCCS2)c1	HIF act 37.4
CN1CCN(c2ccc([N+](=O)[O-])c(NCc3ccco3)c2)CC1	AHR activator 63.3
O=[N+]([O-])c1cccc(O)c1	none (no result: Platelet DG rel, PolyA inhibitor, HIF act, pCIP destab)
CCC(=NCc1ccc2c(c1)OCO2)c1c(O)n(C)c(=O)n(C)c1=O	none
Cc1cc(N=Nc2ccccc2C)ccc1N	AHR activator 80.4 (no result: pCIP destab) | AHR act cf 129.6 | PXR act counter 11.6
O=[N+]([O-])c1ccc(N2CCNCC2)cc1NCc1ccco1	AHR activator 70.7
Nc1ccc(N=Nc2ccccc2)cc1	none
Cc1nn(Cc2ccccc2Cl)c(C)c1C(=O)OCC(=O)N1CC(C)OC(C)C1 (stereo not drawn)	AHR activator 52.1
Oc1c(Cl)c(Cl)c(Cl)c(Cl)c1Cl	AHR activator 78.7 (no result: HIF act, pCIP destab)
Brc1ccc2[nH]cc(/C=N/N3CCCCC3)c2c1	AHR activator 83.1 | AHR act cf inactive | PXR act counter 21.7
COc1cccc(C(=O)C2CCCN(Cc3ccc(F)cc3)C2)c1 (stereo not drawn)	none
Cc1nn(Cc2ccccc2Cl)c(C)c1C(=O)OCC(=O)NC1CCCC(C)C1C (stereo not drawn)	none
COc1ccccc1N1CCN(CCc2ccccc2)CC1	none
COc1ccc(-n2nc(C(=O)NCC(=O)N3CCC4(CC3)OCCO4)c3ccccc3c2=O)cc1Cl	none
COc1cccc(C(=O)C2CCCN(Cc3ccc4nsnc4c3)C2)c1 (stereo not drawn)	HIF act 242.7
CP(=O)(Nc1ccc(Cl)cc1)c1nc2c(s1)CCCC2 (stereo not drawn)	AHR activator 69.6
Cc1cnc(-n2c(=S)[nH]c3ccccc3c2=O)s1	AHR activator 124.7 (no result: Platelet DG rel, PolyA inhibitor, HIF act, pCIP destab) | AHR act cf 137.5 | PXR act counter 19.5
